# Records with an inconclusive call do not appear. Calls of active or inactive are those of the source. Unless noted, the call rests on the fitted dose curve; in most records, active means well fitted curve in the direction sought with a large enough effect; inconclusive means small, poorly fitted or top-dose-only effect, or another doubt; inactive means no such curve, though single readings can be large; an effect the other way counts as inactive or inconclusive.
# Assay: Cytotoxicity counterscreen for NFkB agonists and antagonists (AID 624476);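 further: cells exposed to compound for 48 hours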; further: potency means the concentration at half of the fitted maximal effect; on activity change, negative = cytotoxicity: on the % scale 0 is the no-effect control and ±100 the full control effect
# Conditions: NFkB reporter cell line viability counterscreen; series mostly up to 46.1 µM; activity change, negative = cytotoxicity: at the top concentration
Structure (SMILES),"activity change, negative = cytotoxicity",Potency
CC(C)(C(=O)NCC(F)(F)C(F)(F)F)C(=O)N[C@@H]1C(=O)Nc2ccccc2-c2ccccc21,-0.391% (inactive),–
O=C(N[C@@H](c1ccccc1)[C@@H]1CCCCN1)c1cccc(C(F)(F)F)c1Cl,-3.23% (inactive),–
O=C(CCCCCCC(=O)Nc1ccccc1)NO,–,38.2 µM (active)
CS(=O)c1ccc(-c2nc(-c3ccc(F)cc3)c(-c3ccncc3)[nH]2)cc1 (stereo unspecified),-4.77% (inactive),–
CN(C)Cc1ccc(-c2nc3cccc4c3n2CCNC4=O)cc1,-16.2% (inactive),–
CC(C)[C@H](CO)Nc1nc(Nc2ccc(C(=O)O)c(Cl)c2)c2ncn(C(C)C)c2n1,-0.797% (inactive),–
COc1cc2ncnc(Nc3ccc(F)c(Cl)c3)c2cc1OCCCN1CCOCC1,-75.5% (inactive),–

# Assay: qHTS Assay for Identification of Small Molecule Antagonists for NFkB Signaling Pathway. (AID 624479; calls by dose curve;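 further: pathway stimulated with TNF alpha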; further: potency means the concentration at half of the fitted maximal effect; on activity change, negative = inhibition: on the % scale 0 is the no-effect control and ±100 the full control effect)
# Conditions: NFkB pathway reporter cell assay, antagonist mode; series mostly up to 38.3 µM; activity change, negative = inhibition: at the top concentration
Structure (SMILES),"activity change, negative = inhibition",Potency
CC(C)(C(=O)NCC(F)(F)C(F)(F)F)C(=O)N[C@@H]1C(=O)Nc2ccccc2-c2ccccc21,-14.6% (inactive),–
O=C(N[C@@H](c1ccccc1)[C@@H]1CCCCN1)c1cccc(C(F)(F)F)c1Cl,-8.33% (inactive),–
O=C(CCCCCCC(=O)Nc1ccccc1)NO,-21.5% [at 76.6 µM] (inactive),–
CS(=O)c1ccc(-c2nc(-c3ccc(F)cc3)c(-c3ccncc3)[nH]2)cc1 (stereo unspecified),-17.6% (inactive),–
CN(C)Cc1ccc(-c2nc3cccc4c3n2CCNC4=O)cc1,–,23.7 µM (active)
CC(C)[C@H](CO)Nc1nc(Nc2ccc(C(=O)O)c(Cl)c2)c2ncn(C(C)C)c2n1,-19.8% (inactive),–
O=C1Nc2ccc(Cl)cc2C(C#CC2CC2)(C(F)(F)F)O1 (stereo unspecified),–,30.6 µM (active)

# Assay: Cell Proliferation Assay against the TMD8 Cell Line (AID 651645);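 further: cells exposed to compound for 48 h before reading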
# Conditions: TMD8 DLBCL cell line proliferation/viability; at 46.1 µM (top of the series) unless noted
# Outline: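 Luminescent ATP read-out (CellTiter-Glo, 15 min RT) after 48 h compound exposure of log-growing TMD8 cells at 37C; percent activity scaled between DMSO as 100% and 9.2 uM bortezomib final as 0%.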
row,Structure (SMILES),viability (% of control)
1,CC(C)(C(=O)NCC(F)(F)C(F)(F)F)C(=O)N[C@@H]1C(=O)Nc2ccccc2-c2ccccc21,61.9%
2,O=C(N[C@@H](c1ccccc1)[C@@H]1CCCCN1)c1cccc(C(F)(F)F)c1Cl,74.3%
3,O=C(CCCCCCC(=O)Nc1ccccc1)NO,2.92% [at 92.2 µM]
4,CN(C)Cc1ccc(-c2nc3cccc4c3n2CCNC4=O)cc1,17%
5,CC(C)[C@H](CO)Nc1nc(Nc2ccc(C(=O)O)c(Cl)c2)c2ncn(C(C)C)c2n1,83.7%
6,COc1cc2ncnc(Nc3ccc(F)c(Cl)c3)c2cc1OCCCN1CCOCC1,50.3%

# Assay: Cell Proliferation Assay against the HBL1 Cell Line (AID 651646);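 further: cells exposed to compound for 48 h before reading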
# Conditions: HBL1 DLBCL cells; at 46.1 µM (top of the series) unless noted
# Outline: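 After a 48 h incubation of 500 HBL1 cells/well in phenol red-free RPMI plus 5% FBS, relative luciferase units from CellTiter-Glo gave percent activity against DMSO and 9.2 uM bortezomib (final) controls.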
row,Structure (SMILES),"viability, percent of control"
1,CC(C)(C(=O)NCC(F)(F)C(F)(F)F)C(=O)N[C@@H]1C(=O)Nc2ccccc2-c2ccccc21,73.4%
2,O=C(N[C@@H](c1ccccc1)[C@@H]1CCCCN1)c1cccc(C(F)(F)F)c1Cl,28.1%
3,O=C(CCCCCCC(=O)Nc1ccccc1)NO,3.42% [at 92.2 µM]
4,CN(C)Cc1ccc(-c2nc3cccc4c3n2CCNC4=O)cc1,60.9%
5,CC(C)[C@H](CO)Nc1nc(Nc2ccc(C(=O)O)c(Cl)c2)c2ncn(C(C)C)c2n1,129%
6,COc1cc2ncnc(Nc3ccc(F)c(Cl)c3)c2cc1OCCCN1CCOCC1,40.3%

# Source: PubChem BioAssay (NCATS)
